Experimental findings from paper PMC7862700, “An all-to-all approach to the identification of sequence-specific readers for epigenetic DNA modifications on cytosine” are described below.

Assay in all cases: DAPPL (digital affinity profiling via proximity ligation, sequencing); 10 mM Tris-HCl pH 7.5, 50 mM NaCl, 1 mM DTT, 4% glycerol, room temperature, 30 min; GST-TFs on glutathione beads, 16-mer random dsDNA library, 0.1% formaldehyde crosslink after washing; high values mean tight binding
One assay has as its target T1, FEV (Homo sapiens, UniProt Q99581 1-238).
T1 sequence: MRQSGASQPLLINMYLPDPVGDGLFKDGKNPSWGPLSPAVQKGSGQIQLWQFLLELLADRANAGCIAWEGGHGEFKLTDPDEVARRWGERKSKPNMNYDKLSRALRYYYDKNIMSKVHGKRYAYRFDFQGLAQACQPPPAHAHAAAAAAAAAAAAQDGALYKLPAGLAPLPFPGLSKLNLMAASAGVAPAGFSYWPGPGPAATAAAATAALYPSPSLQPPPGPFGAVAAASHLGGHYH
As to conditions: protein: recombinant; tags: N-terminal GST; dsDNA, one strand shown. Put shortly: (§1)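 In yeast, human transcription factors were expressed with a GST fusion, then pulled down on glutathione beads and given DNA barcodes. Pooled with a tag-only sample, they were exposed to 200 nmole of a 16-mer random double-stranded DNA library (Tris/NaCl/DTT/glycerol buffer, room temperature, 30 min), washed, crosslinked with 0.1% formaldehyde, proximity-ligated using BsaI/T4 ligase for 1 h at 37 °C, PCR-amplified and read on an Illumina NextSeq500. Each hexamer's frequency of reads for a factor, divided by the matching frequency for the tag-only sample, gives the binding signal.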

Another assay concerns the target ETV5 (Homo sapiens, UniProt P41161 1-510). As to conditions: protein: recombinant; tags: N-terminal GST; dsDNA, one strand shown. Put shortly:
as §1

The target in the next assay is HSF1 (Homo sapiens, UniProt Q00613 1-529). As to conditions: protein: recombinant; tags: N-terminal GST; chain copies: 3; dsDNA, one strand shown. Put shortly: as §1
Chain of HSF1 (Q00613 whole entry): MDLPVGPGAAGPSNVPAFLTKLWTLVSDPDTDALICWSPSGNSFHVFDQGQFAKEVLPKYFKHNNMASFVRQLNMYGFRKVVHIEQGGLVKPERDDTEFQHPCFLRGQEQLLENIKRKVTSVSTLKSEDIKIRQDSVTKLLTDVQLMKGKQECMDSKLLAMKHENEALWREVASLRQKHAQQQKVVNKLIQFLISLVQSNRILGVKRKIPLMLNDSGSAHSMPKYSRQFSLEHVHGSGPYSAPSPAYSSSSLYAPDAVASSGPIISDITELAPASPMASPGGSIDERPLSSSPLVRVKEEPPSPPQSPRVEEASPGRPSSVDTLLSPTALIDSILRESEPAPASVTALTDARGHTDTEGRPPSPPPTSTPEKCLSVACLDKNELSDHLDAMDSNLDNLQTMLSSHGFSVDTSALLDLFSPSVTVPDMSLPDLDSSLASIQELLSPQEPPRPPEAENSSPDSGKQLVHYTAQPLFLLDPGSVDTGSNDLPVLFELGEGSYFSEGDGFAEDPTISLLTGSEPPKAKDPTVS
The next assay concerns the target T2, SPIC (Homo sapiens, UniProt Q8N5J4 1-248).
T2 sequence: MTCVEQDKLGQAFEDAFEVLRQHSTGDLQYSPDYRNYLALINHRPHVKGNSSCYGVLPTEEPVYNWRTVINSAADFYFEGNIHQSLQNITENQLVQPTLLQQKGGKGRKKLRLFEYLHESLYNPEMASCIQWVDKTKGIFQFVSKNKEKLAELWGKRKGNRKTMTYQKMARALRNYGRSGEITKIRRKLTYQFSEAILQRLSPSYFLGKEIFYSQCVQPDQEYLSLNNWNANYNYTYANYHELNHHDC
As to conditions: protein: recombinant; tags: N-terminal GST; dsDNA, one strand shown. Put shortly:
as §1

Another assay deals with ELF4 (Homo sapiens, UniProt Q99607 1-663). As to conditions: protein: recombinant; tags: N-terminal GST; dsDNA, one strand shown. Summed up: as §1
Chain of ELF4 (Q99607 whole entry): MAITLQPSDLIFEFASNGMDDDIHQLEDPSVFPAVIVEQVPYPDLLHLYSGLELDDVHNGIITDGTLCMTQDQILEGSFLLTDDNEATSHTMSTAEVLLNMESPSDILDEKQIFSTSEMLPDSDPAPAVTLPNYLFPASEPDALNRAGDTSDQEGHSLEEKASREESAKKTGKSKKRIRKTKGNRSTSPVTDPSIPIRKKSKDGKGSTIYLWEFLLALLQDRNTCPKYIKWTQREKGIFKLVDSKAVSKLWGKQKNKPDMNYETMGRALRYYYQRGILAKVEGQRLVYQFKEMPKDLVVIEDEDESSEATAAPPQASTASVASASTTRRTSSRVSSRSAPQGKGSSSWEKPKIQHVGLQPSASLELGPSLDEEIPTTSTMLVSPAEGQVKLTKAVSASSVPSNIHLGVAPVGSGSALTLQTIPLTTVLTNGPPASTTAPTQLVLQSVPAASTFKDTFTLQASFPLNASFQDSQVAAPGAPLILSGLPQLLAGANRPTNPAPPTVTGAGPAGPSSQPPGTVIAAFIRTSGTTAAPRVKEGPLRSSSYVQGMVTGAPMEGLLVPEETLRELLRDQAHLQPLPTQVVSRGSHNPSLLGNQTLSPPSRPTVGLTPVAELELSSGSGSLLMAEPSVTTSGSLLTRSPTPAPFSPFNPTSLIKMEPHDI
The target of another assay is T3, ELK4 (Homo sapiens, UniProt P28324-2 1-405).
T3 sequence: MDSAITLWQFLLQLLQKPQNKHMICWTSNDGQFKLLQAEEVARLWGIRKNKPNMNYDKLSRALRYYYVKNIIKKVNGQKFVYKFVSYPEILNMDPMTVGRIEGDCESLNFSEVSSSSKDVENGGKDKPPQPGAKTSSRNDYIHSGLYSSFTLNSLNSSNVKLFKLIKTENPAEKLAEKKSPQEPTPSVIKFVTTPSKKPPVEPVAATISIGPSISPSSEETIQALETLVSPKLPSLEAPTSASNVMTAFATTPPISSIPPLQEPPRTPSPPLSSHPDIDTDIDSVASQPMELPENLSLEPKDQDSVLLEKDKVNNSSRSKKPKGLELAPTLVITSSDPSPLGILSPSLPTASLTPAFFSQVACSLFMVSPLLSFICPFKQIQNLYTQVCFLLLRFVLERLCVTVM
As to conditions: protein: recombinant; tags: N-terminal GST; dsDNA, one strand shown. Put shortly:
as §1

The target of another assay is T4, ETV2 (Homo sapiens, UniProt O00321 1-342).
T4 sequence: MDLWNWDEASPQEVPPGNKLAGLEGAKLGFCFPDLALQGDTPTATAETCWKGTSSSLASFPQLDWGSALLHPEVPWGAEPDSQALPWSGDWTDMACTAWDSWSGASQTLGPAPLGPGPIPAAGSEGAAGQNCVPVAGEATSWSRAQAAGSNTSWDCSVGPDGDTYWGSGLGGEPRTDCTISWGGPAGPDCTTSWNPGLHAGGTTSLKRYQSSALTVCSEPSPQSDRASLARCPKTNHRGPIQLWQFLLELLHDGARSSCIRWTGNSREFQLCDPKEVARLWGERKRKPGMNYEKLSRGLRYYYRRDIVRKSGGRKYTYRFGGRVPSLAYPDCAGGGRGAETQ
As to conditions: protein: recombinant; tags: N-terminal GST; dsDNA, one strand shown. Summed up:
as §1

The target in another assay is T5, ELF3 (Homo sapiens, UniProt P78545 1-371).
T5 sequence: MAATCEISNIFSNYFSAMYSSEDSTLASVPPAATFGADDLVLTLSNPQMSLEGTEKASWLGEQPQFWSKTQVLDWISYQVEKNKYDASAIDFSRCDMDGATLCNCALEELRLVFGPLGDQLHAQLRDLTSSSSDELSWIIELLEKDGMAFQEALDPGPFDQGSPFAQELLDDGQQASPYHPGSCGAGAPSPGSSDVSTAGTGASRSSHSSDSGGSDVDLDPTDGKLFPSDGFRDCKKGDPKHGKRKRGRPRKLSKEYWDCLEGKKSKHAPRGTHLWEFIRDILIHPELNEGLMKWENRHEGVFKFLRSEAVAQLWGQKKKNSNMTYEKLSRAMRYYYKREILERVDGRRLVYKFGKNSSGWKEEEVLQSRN
As to conditions: protein: recombinant; tags: N-terminal GST; dsDNA, one strand shown. Put shortly: as §1

In a further assay the target is CRX (Homo sapiens, UniProt O43186 1-299). As to conditions: protein: recombinant; tags: N-terminal GST; dsDNA, one strand shown. Summed up:
as §1

A further assay addresses ETV1 (Homo sapiens, UniProt P50549 1-477). As to conditions: protein: recombinant; tags: N-terminal GST; dsDNA, one strand shown. Summed up: as §1
Another assay addresses T6, ERF (Homo sapiens, UniProt P50548 1-548).
T6 sequence: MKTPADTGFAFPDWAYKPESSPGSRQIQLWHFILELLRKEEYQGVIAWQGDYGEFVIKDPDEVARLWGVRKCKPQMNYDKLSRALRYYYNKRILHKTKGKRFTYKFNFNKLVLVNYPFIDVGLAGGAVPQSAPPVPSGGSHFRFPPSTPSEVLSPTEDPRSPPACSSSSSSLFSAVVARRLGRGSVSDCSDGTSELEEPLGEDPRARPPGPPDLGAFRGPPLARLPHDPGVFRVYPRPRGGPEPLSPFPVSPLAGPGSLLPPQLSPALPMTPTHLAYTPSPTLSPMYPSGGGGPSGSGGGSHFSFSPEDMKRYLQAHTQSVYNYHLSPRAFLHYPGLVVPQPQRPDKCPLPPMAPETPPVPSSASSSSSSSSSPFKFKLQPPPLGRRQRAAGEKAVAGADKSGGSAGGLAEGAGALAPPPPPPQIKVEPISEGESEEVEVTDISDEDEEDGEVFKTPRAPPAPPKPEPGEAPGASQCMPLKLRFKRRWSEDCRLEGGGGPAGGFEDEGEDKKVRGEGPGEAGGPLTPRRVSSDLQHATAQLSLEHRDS
As to conditions: protein: recombinant; tags: N-terminal GST; dsDNA, one strand shown. Put shortly: as §1

The target in the next assay is T7, ETV3L (Homo sapiens, UniProt Q6ZN32 1-361).
T7 sequence: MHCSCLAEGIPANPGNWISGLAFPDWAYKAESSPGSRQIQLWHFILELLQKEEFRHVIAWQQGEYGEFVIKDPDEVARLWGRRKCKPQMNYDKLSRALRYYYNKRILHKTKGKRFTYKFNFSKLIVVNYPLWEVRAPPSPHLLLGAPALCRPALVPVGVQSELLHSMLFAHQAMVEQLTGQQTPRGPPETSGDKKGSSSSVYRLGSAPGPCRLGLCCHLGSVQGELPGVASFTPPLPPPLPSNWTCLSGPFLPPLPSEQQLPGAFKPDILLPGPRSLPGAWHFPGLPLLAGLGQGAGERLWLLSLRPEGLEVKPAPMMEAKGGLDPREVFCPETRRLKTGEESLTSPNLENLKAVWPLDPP
As to conditions: protein: recombinant; tags: N-terminal GST; dsDNA, one strand shown. Put shortly:
as §1

The target of the next assay is T8, ETS2 (Homo sapiens, UniProt P15036 1-469).
T8 sequence: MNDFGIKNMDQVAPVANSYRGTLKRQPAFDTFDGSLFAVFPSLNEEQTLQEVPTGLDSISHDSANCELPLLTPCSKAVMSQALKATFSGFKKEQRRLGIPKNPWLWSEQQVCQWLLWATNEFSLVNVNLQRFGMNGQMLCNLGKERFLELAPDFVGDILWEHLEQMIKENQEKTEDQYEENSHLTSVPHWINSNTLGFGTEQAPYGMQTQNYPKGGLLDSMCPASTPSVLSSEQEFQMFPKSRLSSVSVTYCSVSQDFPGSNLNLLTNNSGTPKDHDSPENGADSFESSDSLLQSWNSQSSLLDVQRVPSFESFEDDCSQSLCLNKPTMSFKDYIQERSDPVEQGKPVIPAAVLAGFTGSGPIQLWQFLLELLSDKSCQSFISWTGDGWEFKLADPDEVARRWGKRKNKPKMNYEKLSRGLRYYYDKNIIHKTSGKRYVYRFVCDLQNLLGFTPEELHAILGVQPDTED
As to conditions: protein: recombinant; tags: N-terminal GST; dsDNA, one strand shown. Summed up:
as §1

In a further assay the target is T9, SPDEF (Homo sapiens, UniProt O95238 1-335).
T9 sequence: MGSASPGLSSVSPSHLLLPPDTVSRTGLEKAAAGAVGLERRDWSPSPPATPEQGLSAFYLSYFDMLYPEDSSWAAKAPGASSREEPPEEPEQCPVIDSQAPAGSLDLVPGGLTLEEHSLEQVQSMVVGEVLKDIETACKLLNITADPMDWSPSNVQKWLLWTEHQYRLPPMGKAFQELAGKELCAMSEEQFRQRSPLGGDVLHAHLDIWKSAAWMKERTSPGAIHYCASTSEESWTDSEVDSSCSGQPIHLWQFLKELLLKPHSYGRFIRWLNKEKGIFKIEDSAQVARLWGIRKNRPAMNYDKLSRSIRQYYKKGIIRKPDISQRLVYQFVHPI
As to conditions: protein: recombinant; tags: N-terminal GST; dsDNA, one strand shown. Summed up:
as §1

Another assay has as its target T10, ETV7 (Homo sapiens, UniProt Q9Y603 1-341).
T10 sequence: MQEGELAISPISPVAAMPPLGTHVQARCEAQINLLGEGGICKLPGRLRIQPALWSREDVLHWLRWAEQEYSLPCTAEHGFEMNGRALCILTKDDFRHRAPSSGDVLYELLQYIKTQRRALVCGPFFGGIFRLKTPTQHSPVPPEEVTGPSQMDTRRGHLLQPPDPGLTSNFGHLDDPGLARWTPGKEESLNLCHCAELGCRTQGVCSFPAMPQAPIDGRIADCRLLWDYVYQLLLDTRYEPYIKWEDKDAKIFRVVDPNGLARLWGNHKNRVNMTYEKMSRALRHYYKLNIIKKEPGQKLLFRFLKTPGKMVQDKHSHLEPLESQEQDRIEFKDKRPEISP
As to conditions: protein: recombinant; tags: N-terminal GST; dsDNA, one strand shown. Put shortly: as §1

The next assay deals with T11, ELF5 (Homo sapiens, UniProt Q9UKW6-2 1-255).
T11 sequence: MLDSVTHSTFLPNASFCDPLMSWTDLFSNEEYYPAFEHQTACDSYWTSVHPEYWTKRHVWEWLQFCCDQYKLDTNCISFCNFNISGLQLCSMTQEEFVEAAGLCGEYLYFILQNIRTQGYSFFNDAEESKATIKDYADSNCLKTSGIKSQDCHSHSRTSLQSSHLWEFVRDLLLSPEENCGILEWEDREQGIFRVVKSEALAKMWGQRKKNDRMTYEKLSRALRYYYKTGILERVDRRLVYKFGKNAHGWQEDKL
As to conditions: protein: recombinant; tags: N-terminal GST; dsDNA, one strand shown. Summed up: as §1

The target of the next assay is T12, ETV3 (Homo sapiens, UniProt P41162-2 1-143).
T12 sequence: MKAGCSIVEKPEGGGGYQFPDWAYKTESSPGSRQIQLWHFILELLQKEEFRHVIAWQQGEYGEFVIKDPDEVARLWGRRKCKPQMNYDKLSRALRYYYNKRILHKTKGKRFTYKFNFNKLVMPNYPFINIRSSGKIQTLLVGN
As to conditions: protein: recombinant; tags: N-terminal GST; dsDNA, one strand shown. Summed up:
as §1

In a further assay the target is ETV6 (Homo sapiens, UniProt P41212 1-452). As to conditions: protein: recombinant; tags: N-terminal GST; dsDNA, one strand shown. Put shortly:
as §1

Chain of ETV5 (P41161 whole entry): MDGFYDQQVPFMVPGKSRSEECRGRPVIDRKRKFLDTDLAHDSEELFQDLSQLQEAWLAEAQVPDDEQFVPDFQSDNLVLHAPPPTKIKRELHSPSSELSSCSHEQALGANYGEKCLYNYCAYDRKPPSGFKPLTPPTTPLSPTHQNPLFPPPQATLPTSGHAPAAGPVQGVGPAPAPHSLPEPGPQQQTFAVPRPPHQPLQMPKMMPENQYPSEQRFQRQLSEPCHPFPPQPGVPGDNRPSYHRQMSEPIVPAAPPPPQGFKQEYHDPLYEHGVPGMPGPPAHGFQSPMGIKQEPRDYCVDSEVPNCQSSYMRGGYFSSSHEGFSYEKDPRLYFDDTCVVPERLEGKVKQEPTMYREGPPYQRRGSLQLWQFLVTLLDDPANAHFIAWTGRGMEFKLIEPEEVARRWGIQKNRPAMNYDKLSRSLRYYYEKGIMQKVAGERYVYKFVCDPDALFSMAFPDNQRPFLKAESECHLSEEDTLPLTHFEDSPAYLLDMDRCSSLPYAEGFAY
Chain of ETV6 (P41212 whole entry): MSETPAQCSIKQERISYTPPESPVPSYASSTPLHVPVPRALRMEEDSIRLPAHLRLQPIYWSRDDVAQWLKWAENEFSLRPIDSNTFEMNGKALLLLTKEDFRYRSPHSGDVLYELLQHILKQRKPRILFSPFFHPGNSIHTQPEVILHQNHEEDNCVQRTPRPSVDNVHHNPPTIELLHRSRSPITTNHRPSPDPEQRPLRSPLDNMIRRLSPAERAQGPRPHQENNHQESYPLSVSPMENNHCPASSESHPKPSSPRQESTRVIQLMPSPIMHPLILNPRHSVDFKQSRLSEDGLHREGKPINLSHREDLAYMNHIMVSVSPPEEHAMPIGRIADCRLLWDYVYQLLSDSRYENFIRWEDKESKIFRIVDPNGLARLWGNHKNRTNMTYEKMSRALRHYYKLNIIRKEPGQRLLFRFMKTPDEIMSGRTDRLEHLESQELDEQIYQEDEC
Chain of ETV1 (P50549 whole entry): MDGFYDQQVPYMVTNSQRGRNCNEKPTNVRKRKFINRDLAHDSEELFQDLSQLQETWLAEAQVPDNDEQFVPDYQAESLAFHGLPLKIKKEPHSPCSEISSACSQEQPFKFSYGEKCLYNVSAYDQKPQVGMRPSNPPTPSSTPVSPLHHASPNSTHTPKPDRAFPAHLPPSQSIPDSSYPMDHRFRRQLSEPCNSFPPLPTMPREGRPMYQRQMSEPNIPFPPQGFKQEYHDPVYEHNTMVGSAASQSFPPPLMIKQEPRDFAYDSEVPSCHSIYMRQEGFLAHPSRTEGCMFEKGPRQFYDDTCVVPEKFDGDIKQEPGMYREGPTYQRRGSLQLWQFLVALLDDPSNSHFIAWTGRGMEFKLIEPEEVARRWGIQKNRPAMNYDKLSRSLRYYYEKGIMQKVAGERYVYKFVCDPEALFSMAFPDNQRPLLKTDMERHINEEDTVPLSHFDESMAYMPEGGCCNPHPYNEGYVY
Chain of CRX (O43186 whole entry): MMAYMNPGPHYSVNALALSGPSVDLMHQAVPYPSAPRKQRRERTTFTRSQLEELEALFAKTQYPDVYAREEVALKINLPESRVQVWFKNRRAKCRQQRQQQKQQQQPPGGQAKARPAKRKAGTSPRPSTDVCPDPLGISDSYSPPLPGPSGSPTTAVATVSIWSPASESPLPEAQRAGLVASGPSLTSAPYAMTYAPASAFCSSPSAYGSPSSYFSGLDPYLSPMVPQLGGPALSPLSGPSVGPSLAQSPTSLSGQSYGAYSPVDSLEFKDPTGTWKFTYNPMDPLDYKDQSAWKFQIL

Regarding AATTGA, the binding signal is 1.11 fold enrichment (6-mer frequency, TF over GST control) with FEV; 1.22 fold enrichment (6-mer frequency, TF over GST control) in the assay with ETV5; 1.05 fold enrichment (6-mer frequency, TF over GST control) with HSF1; 1.1 fold enrichment (6-mer frequency, TF over GST control) in the assay with SPIC; 1.18 fold enrichment (6-mer frequency, TF over GST control) with ELF4; 1.18 fold enrichment (6-mer frequency, TF over GST control) with ELK4. Moreover, the binding signal with ETV2 was 1.18 fold enrichment (6-mer frequency, TF over GST control); with ELF3 it was 1.3 fold enrichment (6-mer frequency, TF over GST control); with CRX, 1.1 fold enrichment (6-mer frequency, TF over GST control); with ETV1, 1.21 fold enrichment (6-mer frequency, TF over GST control); with ERF, 1.24 fold enrichment (6-mer frequency, TF over GST control); in the assay with ETV3L it was 1.13 fold enrichment (6-mer frequency, TF over GST control). Moreover, the binding signal with ETS2 was 1.26 fold enrichment (6-mer frequency, TF over GST control); with SPDEF, 1.15 fold enrichment (6-mer frequency, TF over GST control); in the assay with ETV7, 1.28 fold enrichment (6-mer frequency, TF over GST control); with ELF5, 1.21 fold enrichment (6-mer frequency, TF over GST control); with ETV3, 1.17 fold enrichment (6-mer frequency, TF over GST control); with ETV6, 1.19 fold enrichment (6-mer frequency, TF over GST control).
